Laboratory results published in PubChem BioAssay (NCI).
The panel holds about 79,000 compounds, 15% with a hit somewhere; the sample as a whole holds those more often. Activity calls are given as the source filed them. Cut-off read from the data, not from the text of the source: active = growth inhibition above about 70%; inactive = the rest.

Test: NCI Yeast Anticancer Drug Screen. Data for the mec2-1 strain (AID 157)
Conditions: S. cerevisiae mec2-1 strain, at 5.0 µM (retest, dose inferred, filed as 0.5), hits give high values
Outline: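 Using mec2-1 yeast: add compound, measure growth, express inhibition versus vehicle-treated cultures.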

Row | SMILES | growth inhibition
1 | CC[C@H]1CN2CCc3cc(OC)c(OC)cc3[C@@H]2C[C@@H]1C[C@H]1NCCc2cc(OC)c(OC)cc21 | -10% (inactive)
2 | S=C(NCCc1ccccc1)N/N=C/c1ccc(Cl)cc1 | 36% (inactive)
3 | O=C(O)Cc1ccc2c(c1O)C(=O)c1ccccc1C2=O | 0% (inactive)
4 | CC1CCN(C(=S)NNC(C)c2cc3ccccc3cn2)CC1 (stereo not drawn) | 60% (inactive)
5 | Cc1c[nH]c(C(=O)O)c1-c1ccc2c(-c3ccccc3)nc3ccccc3n12 | 11% (inactive)

Same assay, conditions: S. cerevisiae mec2-1 strain, at 50.0 µM (retest, dose inferred, filed as 5.0), hits give high values

Row | SMILES | growth inhibition
6 | CC(CN(C)C)C(=O)/C=C/c1c(Cl)cccc1Cl (stereo not drawn) | 96% (active)
7 | COc1ccc(C(=O)c2cc(Br)ccc2O)cc1 | 4% (inactive)
8 | COc1cccc(OC)c1C(=O)/C=C/c1ccccc1 | 66% (inactive)
9 | S=C(Nc1ccc(Cl)c(Cl)c1)SC1CCCCC1 | 97% (active)
10 | Cc1sc(N=Nc2c(O)[nH]c3ccccc23)nc1-c1ccccc1 | 27% (inactive)
11 | O=C(NC(c1ccccc1)N1CCOCC1)c1ccccc1 (stereo not drawn) | 7% (inactive)
12 | Cc1nc2ccc3c(ccc4nc(C)c(N=Nc5ccc(C(=N)N)cc5)c(O)c43)c2c(O)c1N=Nc1ccc(C(=N)N)cc1 | 95% (active)
13 | CN(C)CCNC(=O)C(c1ccccc1)c1ccccc1 | -4% (inactive)
14 | CCOc1ccc(C(=O)CCN2CCOCC2)cc1 | 27% (inactive)
15 | O=S(Nc1ccccc1Br)c1ccccc1 (stereo not drawn) | 16% (inactive)
16 | CSC(=S)N/N=C(\C)c1ccc[nH]1 | 96% (active)
17 | Cc1ccc(Cl)cc1NN | 97% (active)
18 | C[C@]12CC[C@H](O)C[C@@H]1CC[C@@H]1[C@@H]2CC[C@]2(C)[C@@H](c3cc(C(F)(F)F)n[nH]3)CC[C@@H]12 | 86% (active)
